Assay outcomes as filed in PubChem BioAssay.
The sample as a whole holds a higher share of hits than the screen did.
AMA1 RON2 block = inhibitors of Plasmodium falciparum AMA1-RON2 interaction; 360,000 compounds, 0.2% hits; Potency, µM (highest dose often 58.2 µM), without a hit: at the top dose activity change, negative = inhibition, most hits filed as inhibitors; AlphaScreen AMA1-biotinylated RON2 peptide binding;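 further: potency means the concentration at half of the fitted maximal effect; 0% = vehicle wells and -100% = peptide control; nearly all actives have a fitted effect of over 45% in size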
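AMA1 (3D7) with his tag at 25 nM final met compounds first, then biotinylated RON2 peptide at 25 nM; detection used donor plus acceptor beads, 10 µg/mL apiece, read by AlphaScreen after 30 min at room temperature.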
AmpC detergent = AmpC beta-lactamase inhibition with detergent present | AmpC hydrolysis of nitrocefin, absorbance 480 nm, 0.01% Triton | P00811 | Potency, µM (titrated, usually from 114 µM), for inactives: top-dose activity change, negative = inhibition, usual class: inhibitors | 370,000 compounds, 0.041% hits;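 further: potency means the concentration at half of the fitted maximal effect; 0% = no-compound wells and -100% = no-enzyme wells; nearly all actives have a fitted effect of over 25% in size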
Target sequence (P00811 whole entry, looked up): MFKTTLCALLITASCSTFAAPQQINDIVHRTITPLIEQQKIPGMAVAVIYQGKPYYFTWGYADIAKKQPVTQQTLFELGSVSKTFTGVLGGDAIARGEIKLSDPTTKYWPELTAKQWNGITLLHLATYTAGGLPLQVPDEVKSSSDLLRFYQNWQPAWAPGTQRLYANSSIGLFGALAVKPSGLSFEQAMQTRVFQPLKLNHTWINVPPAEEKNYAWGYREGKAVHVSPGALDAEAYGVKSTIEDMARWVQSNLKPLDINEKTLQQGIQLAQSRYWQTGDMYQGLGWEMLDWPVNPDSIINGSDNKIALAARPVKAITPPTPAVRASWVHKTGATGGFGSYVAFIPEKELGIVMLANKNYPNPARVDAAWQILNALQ
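20 mM phosphate pH 7.0 + 0.01% (detergent screen) or 0.0001% Triton X-100; 5.3 nM AmpC reagent; cpd preinc 15 min RT; nitrocefin (800 uM stock) to start; A480 q20 s × 4 min; Activity was normalised to no-enzyme and no-compound control wells.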
Cycloheximide cs = affects cycloheximide protein synthesis inhibition readout, counter-screen | max response, % | 300,000 compounds, 12% hits | cell reporter, cycloheximide protein synthesis inhibition counterscreen; in the data active means max response mostly above about 13%, no sharp cut-off; inactive means mostly below about 14%; further: read at 38.3 µM for the half of the compounds with a filed dose; 0% is about no effect
Shiga inhibitor = blocks Shiga toxin action in Vero cells; 290,000 compounds, 9.2% hits; inhibition, % at 38.7 µM; Vero cells, Shiga toxin protein synthesis inhibition reporter; in the data active means inhibition mostly above about 28%, no sharp cut-off; inactive means mostly below about 43%; further: 0% is about no effect
AmpC no deterg = blocks E. coli AmpC beta-lactamase in detergent-free assay; P00811; AmpC nitrocefin hydrolysis, absorbance 480 nm, 0.0001% Triton; Potency, µM (series often up to 57.1 µM), for the others: at the highest dose activity change, negative = inhibition, hits mostly inhibitors; 330,000 compounds, 0.52% hits; AID 485341;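 further: potency means the concentration at half of the fitted maximal effect; plate controls were no compound for no effect and no enzyme for full effect; nearly all actives have a fitted effect of over 20% in size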
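20 mM phosphate pH 7.0 + 0.01% (detergent screen) or 0.0001% Triton X-100; 5.3 nM AmpC reagent; cpd preinc 15 min RT; nitrocefin (800 uM stock) to start; A480 q20 s × 4 min; Activity was normalised to no-enzyme and no-compound control wells.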
SARS PLP yeast = inhibitors of SARS-CoV papain-like protease in yeast; AID 485353; 330,000 compounds, 0.19% hits; Potency, µM (highest dose often 32.9 µM), for inactives: top-dose activity, positive = growth rescue, hits mostly activators; S. cerevisiae expressing SARS-CoV PLpro, growth rescue; calls by dose curve; further: potency means the concentration at half of the fitted maximal effect; 0% is about no effect; nearly all actives have a fitted effect of over 55% in size
Numbers without * were called inactive; [ ] = another dose, or the depositor's remark. Unless noted, the call rests on the fitted dose curve; in most records, active means well fitted curve in the direction sought with a large enough effect; inconclusive means small, poorly fitted or top-dose-only effect, or another doubt; inactive means no such curve, though single readings can be large; an effect the other way counts as inactive or inconclusive.

Screening Cc1ccc(N=Cc2c(O)c3ccccc3oc2=O)c(C)c1 returned AMA1 RON2 block -3.7%, AmpC detergent 1.7%, Cycloheximide cs 29.9*, Shiga inhibitor 17.1, AmpC no deterg -12.4% and SARS PLP yeast -0.5%.
`CCCC(=O)n1nc(-c2ccc(Cl)cc2)nc1SC` gave AMA1 RON2 block 5.2%, AmpC detergent 1.0%, Cycloheximide cs 23.0*, Shiga inhibitor 66.7*, AmpC no deterg -28.9% and SARS PLP yeast -3.8%.
`Oc1cccc(NC(=S)Nc2cccnc2)c1` gave AMA1 RON2 block -23.1%, AmpC detergent -2.6%, Cycloheximide cs 3.4, Shiga inhibitor 1.4, AmpC no deterg -21.9% and SARS PLP yeast 4.0%.
For O=C(CN1CCCC1)NC(=O)NC1CCCC1 the results were AMA1 RON2 block 14.1%, AmpC detergent -7.7%, Cycloheximide cs 5.4, Shiga inhibitor 18.4, AmpC no deterg -9.3% and SARS PLP yeast 1.2%.
For CC(C)(C)S(=O)N1Cc2cc(=O)n(Cc3ccccc3)cc2[C@H]1CCO (some centres undefined) the results were AMA1 RON2 block 0.0%.
COc1ccc(NC(=O)CNC(=O)Cc2ccccc2)cc1 was read as AMA1 RON2 block 4.0%, AmpC detergent -7.8%, Cycloheximide cs 8.1, Shiga inhibitor 18.5, AmpC no deterg 4.5% and SARS PLP yeast 3.8%.
For O=C(CCCOc1ccccc1)NCC1CCCO1 (centres undefined) the results were AMA1 RON2 block -2.0%, AmpC detergent 8.2%, Cycloheximide cs 28.4*, Shiga inhibitor 26.4, AmpC no deterg 4.9% and SARS PLP yeast 28.2%.
`C/C(=N\NC(=S)NCc1ccccc1)c1ccco1` gave AMA1 RON2 block 63.2%, AmpC detergent -6.7%, Cycloheximide cs 18.7*, Shiga inhibitor 37.3*, AmpC no deterg -38.6% and SARS PLP yeast 0.4%.
O=C(CCNC(=O)c1ccc(Br)cc1)Nc1cccc(S(=O)(=O)N2CCCC2)c1 was read as AMA1 RON2 block -0.9%, AmpC detergent -18.0%, AmpC no deterg -24.2% and SARS PLP yeast 1.5%.
For Cc1ccc(-c2nc(NC(=O)CSc3nnc(C)s3)ns2)cc1 the results were AMA1 RON2 block -2.0%, AmpC detergent -2.2%, Cycloheximide cs 22.9*, Shiga inhibitor 76.5*, AmpC no deterg -28.8% and SARS PLP yeast 15.8%.
Screening CCCCCC(=O)NNC(=O)c1c(O)c2ccccc2n(CC)c1=O returned AMA1 RON2 block 126.0%, AmpC detergent -7.6%, Cycloheximide cs 19.0*, Shiga inhibitor 58.6*, AmpC no deterg -31.4% and SARS PLP yeast -5.6%.
Screening C=C1CC2C3CC[C@@]4(OCOC45COCO5)[C@@]3(C)C(O)CC2[C@@]2(C)CCC(=O)C=C12 (some centres undefined) returned AMA1 RON2 block 8.2%, AmpC detergent 0.8%, Cycloheximide cs -3.6, Shiga inhibitor -4.2, AmpC no deterg 91.1% and SARS PLP yeast -8.4%.
Cc1noc(C)c1C(=O)Nc1ccc(F)cc1 was read as AMA1 RON2 block 5.0%, AmpC detergent 4.0%, Cycloheximide cs 1.7, Shiga inhibitor -11.8, AmpC no deterg -7.3% and SARS PLP yeast 1.2%.
C/C(=N\NC(=O)c1ccc(Br)cc1)c1cccnc1 was read as AMA1 RON2 block 24.0%, AmpC detergent inconclusive, Cycloheximide cs 21.9*, Shiga inhibitor 44.8, AmpC no deterg -26.0% and SARS PLP yeast inconclusive.
COC(=O)Cc1ccc(NC(=S)NCC(C)C)cc1 was read as AMA1 RON2 block -1.9%, AmpC detergent -2.0%, Cycloheximide cs 16.2*, Shiga inhibitor 11.0, AmpC no deterg -12.2% and SARS PLP yeast 6.4%.
`CCOc1cc(/C=C2\SC(N)=NC2=O)ccc1O` gave AMA1 RON2 block 113.5%, AmpC detergent 6.4%, Cycloheximide cs 3.7, Shiga inhibitor 14.1, AmpC no deterg -29.6% and SARS PLP yeast 2.2%.
Fc1ccc(N2CCN(C3=Nc4cccc5cccc3c45)CC2)cc1 was read as AMA1 RON2 block 22.4µM*, AmpC detergent inconclusive, Cycloheximide cs 24.3*, Shiga inhibitor 74.1*, AmpC no deterg -27.3%[11.4 µM] and SARS PLP yeast -0.3%.
`CCc1ccc(NC(=O)Cc2ccc(OC)cc2)cc1` gave AmpC detergent -13.4%, Cycloheximide cs 28.0*, Shiga inhibitor 41.5*, AmpC no deterg -22.8% and SARS PLP yeast -18.4%.
O=S(=O)(/N=C(/Nc1ccccn1)c1ccccc1)c1ccccc1 was read as AMA1 RON2 block 5.8%, AmpC detergent inconclusive, Cycloheximide cs 3.1, Shiga inhibitor 12.0, AmpC no deterg -3.8% and SARS PLP yeast 3.9%.
For Oc1ccccc1/C=N/n1cnnc1 the results were AMA1 RON2 block 8.7%, AmpC detergent -11.4%, Cycloheximide cs -0.8, Shiga inhibitor 1.5, AmpC no deterg -11.3% and SARS PLP yeast -1.1%.
`O=C(N/N=C/c1ccncc1)c1cnccn1` gave AMA1 RON2 block 64.8%, AmpC detergent -14.1%, Cycloheximide cs 9.1, Shiga inhibitor 45.9, AmpC no deterg -5.2% and SARS PLP yeast -1.2%.
O=C(Nc1ccc2c(c1)CCC2)c1cc(S(=O)(=O)Nc2ccc(F)cc2)c(Cl)cc1Cl was read as AMA1 RON2 block -1.4%, AmpC detergent 15.5%, Cycloheximide cs 19.1*, Shiga inhibitor 29.1, AmpC no deterg -38.2% and SARS PLP yeast -9.2%.
COc1ccc(-c2coc3cc(OC)cc(O)c3c2=O)cc1 was read as AMA1 RON2 block -1.0%, AmpC detergent -7.0%, Cycloheximide cs 51.9*, Shiga inhibitor 50.7*, AmpC no deterg -13.8% and SARS PLP yeast -2.4%.
For CN1CCn2cnc(C(=O)NCCCCCNC(=O)OC(C)(C)C)c2C1=O the results were AMA1 RON2 block 6.4%.
For CC(C)c1ccc(OCC(=O)NCCO)cc1 the results were AMA1 RON2 block 0.0%, AmpC detergent 0.4%, Cycloheximide cs 52.5*, Shiga inhibitor 92.5*, AmpC no deterg -2.2% and SARS PLP yeast 0.8%.
Screening COc1cc(/C=N/Nc2ccccn2)cc(OC)c1O returned AMA1 RON2 block 51.0%, AmpC detergent 7.4%, Cycloheximide cs 25.3*, Shiga inhibitor 62.6*, AmpC no deterg -21.8% and SARS PLP yeast -1.2%.
CN(Cc1ccccc1)C(=O)c1nc2ccccn2c1CNCCn1cccn1 was read as AMA1 RON2 block 10.2%, AmpC detergent 14.6%, Cycloheximide cs 10.8, Shiga inhibitor 5.5, AmpC no deterg 23.1% and SARS PLP yeast 0.4%.
O=C(C=Cc1ccc2c(c1)OCO2)c1ccccc1 was read as AMA1 RON2 block -0.4%.
O=C(NC1CCCC1)c1cc2ccccc2o1 was read as AMA1 RON2 block -6.1%, AmpC detergent -0.2%, Cycloheximide cs 39.9*, Shiga inhibitor 55.7*, AmpC no deterg 0.4% and SARS PLP yeast -0.6%.
